G9a inh – G9a (human) methyltransferase inhibition; G9a H3K9 monomethylation, AlphaScreen, 2 h; Potency, µM (top dose mostly 102 µM), for the others: at the top dose activity, negative = inhibition, actives largely listed as inhibitors; 350,000 tested, 8.8% active; also: potency is read from the fitted curve at half-maximal effect; % is scaled to controls: 0 for no effect and ±100 for the full control effect; nearly all actives have a fitted effect of over 75% in size
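Quantitative HTS format: methyltransferase activity on a biotin-tagged H3K9 peptide is measured by AlphaScreen, using a rabbit anti-monomethyl-H3K9 antibody with streptavidin donor and anti-IgG acceptor beads. Final levels are 20 nM enzyme, 500 nM peptide, 20 uM SAM; 2 h RT.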
PI5P4Ka inh – PI5P4K alpha (human) kinase inhibition | P48426 | PI5P4Kalpha enzyme, ADP-Glo luminescence, 60 min; hits give low values | max response, % | 330,000 tested, 1.2% active; active = max response of -50% or lower; inconclusive = between -30% and -50%; inactive = -30% or higher; also: value at the top dose of about 77 µM; % is scaled to controls: 0 for no effect and ±100 for the full control effect
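Luminescence from ADP-Glo served as readout of PI5P4Kalpha activity in a qHTS format. Reaction: enzyme, substrate, compound, ATP at 5 microM final, 60 min at RT.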
BAZ2B inh – blocks human BAZ2B; AlphaScreen BAZ2B-H3K14Ac peptide displacement; Potency, µM (series often up to 114 µM), for inactives: at the top dose activity change, negative = inhibition, hits mostly inhibitors; 360,000 tested, 4.4% active; AID 504333; also: potency is read from the fitted curve at half-maximal effect; % is scaled to controls: 0 for no effect and ±100 for the full control effect; nearly all actives have a fitted effect of over 60% in size
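In this displacement format the biotinylated H3(5-23) peptide acetylated at Lys14 serves as ligand at 50 nM, with BAZ2B at 50 nM in PBS pH 7.4 containing 0.01% Tween-20. Donor and acceptor beads are 10 ug/mL final.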
HP1b binding inh – blocks HP1-beta chromodomain binding to methylated histone tails; P83916; AlphaScreen HP1-beta / biotin-H3K9me3 peptide binding; Potency, µM (highest dose often 114 µM), for the others: top-dose activity change, negative = inhibition, hits mostly inhibitors; 390,000 tested, 0.56% active; AID 540317; also: potency is read from the fitted curve at half-maximal effect; nearly all actives have a fitted effect of over 70% in size
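Compound inhibition of the preformed complex between 50 nM HP1-beta and 50 nM biotinylated H3K9me3 peptide was read by AlphaScreen. Buffer was PBS pH 7.4 with 0.01% Tween-20. Incubations ran 30 min at room temperature, with 10 ug/mL donor/acceptor beads.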
L3MBTL1 inh – inhibitors of human L3MBTL1. AlphaScreen L3MBTL1–H3K9me1 peptide binding. Potency, µM (series often up to 57.1 µM), for inactives: at the highest dose activity, negative = inhibition, usual class: inhibitors. 230,000 tested, 0.66% active. AID 485360; also: potency is read from the fitted curve at half-maximal effect; % is scaled to controls: 0 for no effect and ±100 for the full control effect; nearly all actives have a fitted effect of over 60% in size
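AlphaScreen proximity signal between nickel-chelate acceptor and streptavidin donor beads (final 10 ug/mL) reports binding of 50 nM L3MBTL1 to 75 nM biotin-H3 K9me1 peptide; complex incubated with compounds 30 min at room temperature; cefsulodin titration as control.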
JMJD2A Tudor inh – JMJD2A Tudor domain (human) inhibition. AID 504339. 390,000 tested, 4.4% active. O75164. AlphaScreen JMJD2A-Tudor / H3K4me3 peptide binding. Potency, µM (doses to about 114 µM), inactives show top-dose activity change, negative = inhibition, hits mostly inhibitors; also: potency is read from the fitted curve at half-maximal effect; % is scaled to controls: 0 for no effect and ±100 for the full control effect; nearly all actives have a fitted effect of over 50% in size
Numbers without * were called inactive; [ ] = dose if it differs, or a comment. An excerpt weighted towards active compounds, which were near 11% of everything screened. Unless noted, calls follow the shape of the dose curve; as a rule, active = well fitted inhibition curve with a large enough effect; inconclusive = small, poorly fitted or top-dose-only effect; inactive = no such curve, though single readings can be large or run the other way.

What do the screens show for `O=S(=O)(Cc1ccccc1)N1CCN(c2nc(-c3cccs3)nc3ccccc23)CC1`?
HP1b binding inh: 44%; JMJD2A Tudor inh: -14%

Results for CCCCCCCC(=O)OC[C@H](CO)OC(=O)CCCCCCC ?
G9a inh: 0%[59 µM]

Results for Cc1ccc(NS(=O)(=O)c2ccc(CCC(=O)NCc3cccnc3)cc2)cc1 ?
G9a inh: 40µM*; PI5P4Ka inh: 0; BAZ2B inh: -4%; HP1b binding inh: 42%; L3MBTL1 inh: -3%; JMJD2A Tudor inh: -3%

How did Cc1[nH]c2ccc(C(=O)N3CCN(c4ccccc4Cl)CC3)cc2c1C do in these assays?
G9a inh: inconclusive; PI5P4Ka inh: 1; BAZ2B inh: 22µM*; HP1b binding inh: inconclusive; JMJD2A Tudor inh: 45µM*

Results for CC(C)=CCC/C(C)=C/C=C/C(C)=C/C=C/C(C)=C/C=C/C=C(C)/C=C/C=C(C)/C=C/C=C(\C)CCC=C(C)C ?
G9a inh: 20µM*

How did Cc1ccccc1NC(=O)CSc1nnc(-c2ccoc2C)n1CCc1ccccc1 do in these assays?
G9a inh: 79µM*; PI5P4Ka inh: 3; BAZ2B inh: inconclusive; HP1b binding inh: 19%; L3MBTL1 inh: -9%; JMJD2A Tudor inh: -19%

Results for COc1ccc(Cn2c(CNC(=O)Cc3ccc(OC)c(OC)c3)nc3cccnc32)cc1 ?
G9a inh: 14%[59 µM]; BAZ2B inh: -1%; HP1b binding inh: 9%[57 µM]; JMJD2A Tudor inh: -15%

How did CCOCCCn1c(SCC(=O)Nc2ccc(C)cc2)nc2ccccc2c1=O do in these assays?
G9a inh: 10%[59 µM]; BAZ2B inh: 7%; HP1b binding inh: 1%; JMJD2A Tudor inh: -10%

What do the screens show for `COC1C(O)CC(=O)OC(C)C/C=C/C=C/[C@@H](OC2CCC(N(C)C)C(C)O2)C(C)C[C@@H](CC=O)[C@@H]1O[C@H]1OC(C)[C@H](O[C@@H]2C[C@@](C)(O)C(O)C(C)O2)C(N(C)C)C1O` (stereo not given in full)?
G9a inh: 10%[2.33 µM]

How did CCOC(=O)N1CCN(Cc2nc3cc(NC(=O)c4ccc([N+](=O)[O-])cc4)ccc3n2C(C)C)CC1 do in these assays?
G9a inh: -31%[59 µM]; BAZ2B inh: -38%; HP1b binding inh: 27%; JMJD2A Tudor inh: -26%

Results for Cc1ccc(-n2nc(C)c3c2OC(N)=C(C#N)C3c2ccncc2)cc1 (stereo not given) ?
G9a inh: 45µM*; PI5P4Ka inh: -14; BAZ2B inh: -11%; HP1b binding inh: 1%; L3MBTL1 inh: -5%; JMJD2A Tudor inh: inconclusive

What do the screens show for `CCOc1ccccc1C1CC(=O)Nc2c1c(=O)n(C)c1ncnn21` (stereo not given)?
G9a inh: inconclusive; BAZ2B inh: -13%; HP1b binding inh: 1%; JMJD2A Tudor inh: -6%

How did CCN(CC)S(=O)(=O)c1ccc(NC(=O)CCNC(=O)c2ccco2)cc1 do in these assays?
G9a inh: inconclusive; PI5P4Ka inh: -3; BAZ2B inh: 5%; HP1b binding inh: 27%; JMJD2A Tudor inh: -8%

What do the screens show for `COc1ccc(C)cc1S(=O)(=O)NCc1ccccn1`?
PI5P4Ka inh: -2

Results for COc1cccc(C(=O)C(=O)c2cccc(OC)c2OC)c1OC ?
PI5P4Ka inh: -6; HP1b binding inh: 8%[57 µM]; JMJD2A Tudor inh: -19%

Results for CC(=O)Nc1ccc(NC(=O)Cc2ccc(S(=O)(=O)N3CCCCC3)cc2)cc1 ?
G9a inh: 40µM*; PI5P4Ka inh: 1; BAZ2B inh: -34%; HP1b binding inh: 41%; L3MBTL1 inh: 5%; JMJD2A Tudor inh: -13%

Results for O=C(/C=C/c1ccco1)N1CCN(S(=O)(=O)c2ccccc2)CC1 ?
PI5P4Ka inh: inconclusive; HP1b binding inh: 50µM*; L3MBTL1 inh: inconclusive; JMJD2A Tudor inh: 56µM*

What do the screens show for `COc1ccc(-c2[nH]c3c(c2-c2c(-n4cccc4)n(C)c(=O)[nH]c2=O)c(=O)[nH]c(=O)n3C)cc1F`?
G9a inh: -3%[59 µM]; BAZ2B inh: -19%; HP1b binding inh: 51%; JMJD2A Tudor inh: -1%

How did O=C(Cc1cccs1)Nc1nnc(SCC(=O)NC2CCCCC2)s1 do in these assays?
G9a inh: inconclusive; PI5P4Ka inh: -25; BAZ2B inh: 0%; HP1b binding inh: 5%; L3MBTL1 inh: -11%; JMJD2A Tudor inh: -17%[57.1 µM]

How did Cn1c(/C=C/c2ccccc2[N+](=O)[O-])nc2ccccc2c1=O do in these assays?
G9a inh: -5%; PI5P4Ka inh: 5; BAZ2B inh: -6%; HP1b binding inh: 11%; L3MBTL1 inh: 5%; JMJD2A Tudor inh: -4%

Results for O=C(O)c1cc(N/N=C/C(Cl)=C/c2ccccc2)ccc1Cl ?
G9a inh: 35µM*; PI5P4Ka inh: 1; BAZ2B inh: 35µM*; HP1b binding inh: 9%; L3MBTL1 inh: -15%; JMJD2A Tudor inh: -30%

What do the screens show for `CO[C@H]1C[C@@H]2CC[C@@H](C)[C@@](O)(O2)C(=O)C(=O)N2CCCC[C@H]2C(=O)O[C@H]([C@H](C)C[C@@H]2CC[C@@H](OC(=O)C(C)(CO)CO)[C@H](OC)C2)CC(=O)[C@H](C)/C=C(\C)[C@@H](O)[C@@H](OC)C(=O)[C@H](C)C[C@H](C)/C=C/C=C/C=C/1C`?
G9a inh: -3%[12.7 µM]

Results for COc1cccc(CNCc2c(C(=O)O)c(C)n(Cc3ccc(F)cc3Cl)c2C)c1OC ?
G9a inh: 6%[59 µM]; BAZ2B inh: -34%; HP1b binding inh: 40%; JMJD2A Tudor inh: -31%

Results for C/C(N)=C(/C#N)C(=O)COC(=O)c1cc(-c2ccc(Br)cc2)nc2ccccc12 ?
G9a inh: 1.8µM*; PI5P4Ka inh: 24; BAZ2B inh: 16%; HP1b binding inh: 14%; L3MBTL1 inh: 34%; JMJD2A Tudor inh: -4%

Results for Cc1ccc(NCc2nc3ccccc3n2CCOc2ccccc2)cc1 ?
G9a inh: 2.2µM*; PI5P4Ka inh: -6; BAZ2B inh: 22µM*; HP1b binding inh: -23%; L3MBTL1 inh: inconclusive; JMJD2A Tudor inh: 16µM*

How did Cc1cc(C)n(CC(=O)Nc2cc(F)ccc2F)c(=O)c1C#N do in these assays?
G9a inh: 0%[59 µM]; BAZ2B inh: -12%; HP1b binding inh: 18%; JMJD2A Tudor inh: -11%

What do the screens show for `Cc1n[nH]c(=S)n1Cc1ccccc1`?
G9a inh: 35µM*; PI5P4Ka inh: 3; BAZ2B inh: -15%; HP1b binding inh: 21%; L3MBTL1 inh: 0%; JMJD2A Tudor inh: inconclusive

What do the screens show for `COc1ccc(C(=O)N2CCN(C3CCC(c4ccccc4)CC3)CC2)cc1OC` (stereo not given)?
G9a inh: 3.2µM*; BAZ2B inh: 50µM*; HP1b binding inh: -49%; L3MBTL1 inh: 2%; JMJD2A Tudor inh: 2.8µM*
